Some test systems named below: DU-145 prostate; K-562 leukemia; MALME-3M melanoma; MDA-MB-231 breast; RXF 393 renal; SF-268 CNS; SF-295 CNS; SF-539 CNS; UACC-257 melanoma; M14 melanoma; HCT-15 colon; SNB-75 CNS; SNB-19 CNS; PC-3 prostate; UACC-62 melanoma; LOX IMVI melanoma; SK-MEL-28 melanoma; HT29 colon; U251 CNS; SK-MEL-5 melanoma.
Common to all, as to experiment: NCI-60 one-dose screen, 48 h (100 = growth as untreated, 0 = no growth, -100 = all killed)
Holding throughout (conditions): 10 µM unless noted

This is part of a sample that, as a whole, favours compounds with a hit. Of some 83,000 tested, about 20% had one in any assay.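 Single-concentration screen, 48 h exposure, 96-well plates. Endpoint: percent growth. Below 10 = active.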 A number with no mark means an inactive call. Activity calls are given as the source filed them.

Take `CCOC(=O)c1sc(NC(=O)CN2CCC(Cc3ccccc3)CC2)nc1C`: the growth with DU-145 prostate was 102%; in the test with K-562 leukemia it was 93.9%; in the test on MALME-3M melanoma, 82.4%; with MDA-MB-231 breast it was 119%; with RXF 393 renal it was 111%; in the test with SF-268 CNS, 106%. For the same molecule, the growth with SF-295 CNS was 42.3%; in the test with SF-539 CNS, 106%; in the test with UACC-257 melanoma it was 127%; in the test on M14 melanoma, 101%; with HCT-15 colon, 92.9%; in the test on SNB-75 CNS, 109%. The growth with SNB-19 CNS is 104%; in the test on PC-3 prostate, 93.1%; in the test on UACC-62 melanoma, 114%; in the test with LOX IMVI melanoma it was 96.7%; in the test on SK-MEL-28 melanoma, 110%.
For the molecule `NC1=NC(c2ccccc2OS(=O)(=O)c2ccc(Br)cc2)n2c(nc3ccccc32)N1` (stereo unspecified), the growth with DU-145 prostate is 109%; in the test with K-562 leukemia, 74.4%; with MALME-3M melanoma it was 104%; in the test with MDA-MB-231 breast it was 80.1%; in the test on RXF 393 renal, 109%; in the test with SF-268 CNS it was 95.1%. In addition, the growth was 99.1% in the test with SF-295 CNS; 96% with SF-539 CNS; 96.8% in the test with UACC-257 melanoma; 102% with HCT-15 colon; 92.1% in the test on HT29 colon; 80.2% in the test with SNB-75 CNS. In addition, the growth with SNB-19 CNS was 98.1%; with U251 CNS, 86.9%; with PC-3 prostate it was 80.1%; with SK-MEL-5 melanoma it was 91%; in the test on UACC-62 melanoma, 82.7%; in the test with SK-MEL-28 melanoma it was 102%.
Take `C=C[C@H]1C[C@@H]2C[C@@H]3[C@H]4C/C=C\C(=O)NCCCC5NC(=O)C(=C(O)/C=C/[C@@H]4CC(=O)[C@H]3[C@@H]2[C@H]1C)C5=O` (stereo partly specified): the growth with DU-145 prostate is -95.7% (active); in the test on K-562 leukemia it was -58.1% (active); in the test with MALME-3M melanoma, -72% (active); with MDA-MB-231 breast it was -75.6% (active); in the test with RXF 393 renal it was -85.6% (active); in the test on SF-268 CNS, -88.6% (active). Further, the growth with SF-295 CNS is 9.25% (active); with SF-539 CNS, -81.1% (active); in the test on UACC-257 melanoma it was -89.1% (active); with HCT-15 colon, -76.2% (active); in the test with HT29 colon it was -76% (active); in the test on SNB-75 CNS, -85.4% (active). Besides, the growth with SNB-19 CNS was -74% (active); in the test with U251 CNS, -96.4% (active); in the test with PC-3 prostate, -82.5% (active); with SK-MEL-5 melanoma it was -95.3% (active); with UACC-62 melanoma, -75.8% (active); in the test with LOX IMVI melanoma it was -47.2% (active). Further, the growth with SK-MEL-28 melanoma was -78% (active).
Turning to `CCN1CCN(c2nc3ccccc3c3c(=O)c4cc(F)ccc4sc23)CC1`, the growth in the test on DU-145 prostate was 66.4%; in the test with K-562 leukemia, 10.2%; in the test with MALME-3M melanoma it was 90.9%; in the test on MDA-MB-231 breast it was 51.8%; in the test with RXF 393 renal, 47.3%; with SF-268 CNS it was 53.7%. In addition, the growth in the test with SF-295 CNS was 93.2%; in the test on SF-539 CNS, 86%; in the test with UACC-257 melanoma it was 78.7%; in the test on HCT-15 colon, 48.2%; in the test on HT29 colon, 28%; in the test on SNB-19 CNS, 80.9%. For the same molecule, the growth with U251 CNS was 46.5%; in the test with PC-3 prostate, 78%; in the test on UACC-62 melanoma it was 44.1%; in the test with LOX IMVI melanoma it was 60.9%; with SK-MEL-28 melanoma, 78.2%.
`CC(C)(C)[Si](C)(C)OC1[C@@H](CNC(=O)NC(=O)CCl)O[C@@H](n2cnc3c(N)ncnc32)[C@H]1O[Si](C)(C)C(C)(C)C` (stereo partly specified): the growth was 23% in the test on DU-145 prostate; -33.9% (active) in the test with K-562 leukemia; -67.3% (active) with MALME-3M melanoma; -76.8% (active) in the test on MDA-MB-231 breast; -13.3% (active) in the test on RXF 393 renal; -76.6% (active) in the test on SF-268 CNS. Also, the growth with SF-295 CNS was -57.4% (active); in the test with SF-539 CNS, 15%; in the test on M14 melanoma it was 23.3%; in the test with HCT-15 colon, -72.8% (active); in the test on HT29 colon, -74.7% (active); in the test on SNB-75 CNS, 50%. Also, the growth is -81% (active) in the test on U251 CNS; -83% (active) with PC-3 prostate; 90.6% with SK-MEL-5 melanoma; -75% (active) in the test with UACC-62 melanoma; -91.3% (active) with LOX IMVI melanoma; -14.4% (active) with SK-MEL-28 melanoma.
Regarding `O=C(CCCCCCC(=O)Nc1ccc2c(c1)/C(=C/c1ccc[nH]1)C(=O)N2)NO`, the growth in the test on DU-145 prostate was 4.55% (active); with K-562 leukemia it was 11.6%; in the test with MALME-3M melanoma it was 36.5%; in the test with MDA-MB-231 breast it was 1.47% (active); with RXF 393 renal, -30.8% (active); in the test on SF-268 CNS, -13% (active). The growth was 6.46% (active) in the test on SF-295 CNS; 23% in the test with SF-539 CNS; 9.98% (active) with UACC-257 melanoma; 3.6% (active) with M14 melanoma; 41.5% in the test with HCT-15 colon; 53% in the test with SNB-75 CNS. Also, the growth in the test with SNB-19 CNS was 16.3%; in the test with U251 CNS, -9.13% (active); with SK-MEL-5 melanoma, -75% (active); in the test with LOX IMVI melanoma, -69.8% (active); in the test with SK-MEL-28 melanoma it was 14.6%.
In the case of `C=CC(=O)N1CC2(CCC(n3nc(-c4ccc(Oc5ccccc5)cc4)c4c(N)ncnc43)CC2)C1`, the growth was -52.3% (active) in the test on DU-145 prostate; 3.48% (active) with K-562 leukemia; -70.7% (active) with MALME-3M melanoma; -31% (active) in the test with MDA-MB-231 breast; -94.9% (active) with RXF 393 renal; -81.1% (active) in the test with SF-268 CNS. The growth with SF-295 CNS is -13.9% (active); with SF-539 CNS, -94.4% (active); in the test on M14 melanoma, -79.7% (active); in the test with HCT-15 colon, -60.5% (active); with HT29 colon it was -60.3% (active); with SNB-75 CNS, -69.5% (active). For the same molecule, the growth is -0.912% (active) in the test on SNB-19 CNS; -73.8% (active) with U251 CNS; -19.6% (active) in the test on PC-3 prostate; -90.7% (active) in the test with UACC-62 melanoma; -65% (active) in the test on LOX IMVI melanoma; -67.9% (active) in the test on SK-MEL-28 melanoma.
For `Nc1c(Br)cc(Br)cc1-c1n[nH]c(=O)[nH]c1=O`, the growth with DU-145 prostate is 114%; with K-562 leukemia it was 102%; with MALME-3M melanoma, 98.4%; in the test on MDA-MB-231 breast, 87.4%; with RXF 393 renal it was 103%; with SF-268 CNS, 104%. Also, the growth with SF-295 CNS is 98%; with SF-539 CNS, 92.5%; in the test with M14 melanoma it was 101%; in the test with HCT-15 colon, 98.1%; in the test with HT29 colon, 99.7%; in the test with SNB-75 CNS, 85.5%. Besides, the growth in the test with U251 CNS was 100%; with PC-3 prostate, 99%; in the test on UACC-62 melanoma, 106%; in the test with LOX IMVI melanoma, 96.1%; in the test on SK-MEL-28 melanoma, 110%.
